Screening data as filed in PubChem.
GLS inh – qHTS for Inhibitors of Glutaminase (GLS); Potency, µM (doses to about 45.5 µM), inactives show at the highest dose activity change, negative = inhibition, actives largely listed as inhibitors; AID 624170, 2012; 410,000 tested, 0.21% active; GLS enzymatic activity, qHTS titration; Glutaminase kidney isoform, mitochondrial (Homo sapiens), O94925
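hKGA; 45 mM KH2PO4 pH 8.2 + 0.02% Tween-20; cpd via pin tool; 1 mM Gln soln; GluOx/HRP/Amplex Red; RT 30 min; fluor. t0 & final.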
TrxR1 substrate – qHTS Assay for Substrates of Mammalian Selenoprotein Thioredoxin Reductase 1 (TrxR1): qHTS; purified TrxR1 substrate turnover, NADPH consumption readout; Potency, µM (titrated, usually from 114 µM), inactives show at the highest dose activity change, negative = substrate turnover; 390,000 tested, 0.01% active; AID 588456, 2011; further: nearly all actives have a fitted effect of over 50% in size
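Rat TrxR1, dispensed at 90 nM, was prereduced with 400 uM NADPH (final) for 5 min at ~22 deg C, then incubated with compound 15 min before 400 uM selenite. A first-read NADPH fluorescence drop versus no-compound background flagged substrates.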
Sfp PPTase inh – qHTS Assay for Inhibitors of Bacillus subtilis Sfp phosphopantetheinyl transferase (PPTase). Biochemical Sfp PPTase activity, qHTS. Potency, µM, without a hit: largest response in the series, negative = inhibition, actives largely listed as inhibitors. 310,000 tested, 3.5% active. AID 1490, 2009;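 further: the enzyme is Sfp with the accession as filed and its product quenches rhodamine fluorescence; 0% = enzyme reaction without inhibitor and -100% = no enzyme wells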
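Fluorescence-quenching assay with 15 nM Sfp, 5 uM rhodamine-CoA and 12.5 uM BHQ-2-labelled ybbR peptide in pH 7.6 Hepes/MgCl2 buffer. Enzyme was pre-incubated with compound for 15 min at room temperature. Rate was taken from the 30-min fluorescence change (525/598 nm).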
VDR inh – Inhibitors of the vitamin D receptor (VDR): qHTS; Vitamin D3 receptor (Homo sapiens), P11473; VDR-SRC2-3 peptide fluorescence polarization, 2 h; Potency, µM, without a hit: max response, negative = inhibition, usual class: inhibitors; 400,000 tested, 0.93% active
Target sequence (P11473 whole entry, looked up): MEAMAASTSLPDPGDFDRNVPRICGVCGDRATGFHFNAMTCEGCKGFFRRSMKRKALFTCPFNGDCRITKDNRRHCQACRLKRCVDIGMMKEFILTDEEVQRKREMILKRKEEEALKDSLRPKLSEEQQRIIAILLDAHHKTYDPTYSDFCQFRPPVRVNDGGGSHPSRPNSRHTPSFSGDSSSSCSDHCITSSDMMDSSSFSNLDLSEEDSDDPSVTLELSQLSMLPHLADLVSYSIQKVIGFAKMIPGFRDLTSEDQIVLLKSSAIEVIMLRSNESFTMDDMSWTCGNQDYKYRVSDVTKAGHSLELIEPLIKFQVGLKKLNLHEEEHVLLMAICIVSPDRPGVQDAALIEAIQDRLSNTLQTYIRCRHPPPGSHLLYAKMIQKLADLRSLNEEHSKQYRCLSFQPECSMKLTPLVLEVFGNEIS
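Fluorescence polarization assay of small-molecule disruption of VDR binding to coregulator peptide SRC2-3. Compounds and controls pin-transferred, then read after 2 h incubation at ambient room temperature.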
TrxR1 inh – qHTS Assay for Inhibitors of Mammalian Selenoprotein Thioredoxin Reductase 1 (TrxR1): qHTS; 390,000 tested, 1% active; recombinant rTrxR1, NADPH fluorescence consumption, selenite substrate; Potency, µM (top dose mostly 114 µM), without a hit: at the highest dose activity change, negative = inhibition, actives largely listed as inhibitors; Thioredoxin reductase 1, cytoplasmic (Rattus norvegicus), O89049; further: nearly all actives have a fitted effect of over 65% in size
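Rat TrxR1 (90 nM in the dispensed reagent) was pre-reduced with 400 uM NADPH for 5 min at room temperature, then incubated with compound for 15 min. After 400 uM selenite was added, NADPH fluorescence (Ex 340/Em 450 nm) was followed for 8 min.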
GCN5L2 inh – qHTS Assay for Inhibitors of GCN5L2; Histone acetyltransferase KAT2A (Homo sapiens), Q92830; GCN5L2 HAT assay, ThioGlo1 CoA-SH fluorescence; Potency, µM (top dose mostly 58.9 µM), without a hit: at the highest dose activity change, negative = inhibition, usual class: inhibitors; 390,000 tested, 0.21% active
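Enzyme at 20nM final was mixed with library compounds for 15 min at room temperature. Peptide H3(1-25) at 75uM, acetyl-CoA at 70uM and ThioGlo1 at 50uM were then added. Plates were read immediately and after 20 min (Ex340nm/Em540nm).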
Numbers without * were called inactive; ? = inconclusive; / = no result shown; [ ] = dose if it differs, or a comment. Only some compounds are listed: those with a hit (about 3.8% of all), similar ones and a draw of the others. The call rests on the fitted dose curve; in most records, active means well fitted curve in the direction sought with a large enough effect; inconclusive means small, poorly fitted or top-dose-only effect, or another doubt; inactive means no such curve, though single readings can be large; an effect the other way counts as inactive or inconclusive. Unless noted, on the % scale 0 is the no-effect control and ±100 the full control effect; potency means the concentration at half of the fitted maximal effect.

SMILES | GLS inh | TrxR1 substrate | Sfp PPTase inh | VDR inh | TrxR1 inh | GCN5L2 inh
CCOC(=O)N1CC(C)N(/[N+]([O-])=N/Oc2ccc([N+](=O)[O-])cc2[N+](=O)[O-])CC1C (configuration not stated) | / | -6% | -7% | ? | 11µM* | /
Oc1ccc(Cl)c(Cl)c1Cl | 19% | 6% | / | -19% | 9% | 3%
CCN(CC)c1ccc(N=Cc2c(O)[nH]c(=O)[nH]c2=O)cc1 | 31% | -7% | -2% | 79µM* | 44%[2.29 µM] | -9%
O=C(O)CNC(=O)C(CS)Cc1ccccc1 (configuration not stated) | 0% | 15%[57.1 µM] | 0.79µM* | -9% | 17%[57.1 µM] | -1%
O=C(Cc1ccccc1)N1CCN(Cc2cccc(Br)c2)CC1 | 72% | -3% | 50µM* | -25% | 0% | 2%
Nc1c(C(=O)NCc2ccco2)c2nc3ccccc3nc2n1Cc1ccc(F)cc1 | -2% | 40%[57.1 µM] | -74% | -9% | -62% | -14%
Nc1c(C(=O)NCc2ccco2)c2nc3ccccc3nc2n1Cc1ccccc1 | -3% | 57% | 45µM* | -20% | ? | -23%
O=C1NS(=O)c2cc([N+](=O)[O-])cc([N+](=O)[O-])c21 (configuration not stated) | -1% | -2% | 18µM* | ? | 1% | 1%
CCOC(=O)c1c(/N=C/c2c(O)n(-c3cccc(C)c3)c(=O)[nH]c2=O)sc2c1CCCC2 | 6% | -1% | ? | -24% | 1% | -3%
COCC(C)OC(=O)c1c(N)n(Cc2ccco2)c2nc3ccccc3nc12 (configuration not stated) | -1% | 106%[57.1 µM] | 32µM* | -4% | -2%[57.1 µM] | -10%
O=C(CCl)Nc1nccs1 | -4% | 0% | -5% | 17% | 13µM* | -1%
CCOC(=O)N1CCN(/[N+]([O-])=N/Oc2ccc([N+](=O)[O-])cc2[N+](=O)[O-])C(C)C1 (configuration not stated) | / | -1% | ? | -15% | -12% | /
NC(=S)c1cn(C2OC(CO)C(O)C2O)c2ncnc(N)c12 (configuration not stated) | -15% | 8% | 7.9µM* | ? | -1% | -26%
COc1ccc(CC2c3cc(OC)c(OC)cc3CCN2C)cc1O (configuration not stated) | 34% | 4% | 6% | -19% | 15% | -3%
CC(C)C1C(=O)N2CCCC2[C@]2(O)O[C@@](NC(=O)[C@@H]3C=C4c5cccc6[nH]cc(c56)C[C@H]4N(C)C3)(C(C)C)C(=O)N12 (some centres not stated) | / | / | -16% | / | / | /
CCOP(=O)(OCC)O/C(=C/Cl)c1ccc(Cl)cc1Cl | 3% | / | 16% | 3% | / | -10%
COC(=O)c1nc(-c2ccc3c(n2)C(=O)C(N)=C(OC)C3=O)c(N)c(-c2ccc(OC)c(OC)c2O)c1C | -2% | -6% | 16µM* | 10µM* | 6% | -7%
CC(=O)/C=C/c1ccccc1 | 11% | 8%[57.1 µM] | / | -9% | 16%[57.1 µM] | -1%
COP(=S)(OC)Oc1ccc(S(=O)(=O)N(C)C)cc1 | -14% | / | 35µM* | ? | / | -8%
Cc1nn(C2CCOC(C)(C)C2)c2c1C(c1ccc(OC(C)C)cc1)SCC(=O)N2 (configuration not stated) | -10% | 7%[57.1 µM] | -25% | 79µM* | -2%[57.1 µM] | -6%
CC(C)C1CN1CC(O)Cn1ccnc1[N+](=O)[O-] (configuration not stated) | -9% | / | / | / | / | /
Cc1cc(C)cc(OCCOc2cccc(C=C3C(=O)NC(=O)NC3=O)c2)c1 | 15% | 1% | 50µM* | ? | 11µM* | -9%
COc1cc(/C=C(/C)[N+](=O)[O-])ccc1OCc1ccccc1Cl | -15% | -1% | 14µM* | 8.9µM* | ? | -9%
CN(C)CC#CCn1c2ccccc2c2ccccc21 | 11% | -2% | -4% | 4% | 4% | 0%
CCCc1cc(=O)oc2cc(OCC(=O)N3CCC(C(=O)O)(c4ccccc4)CC3)ccc12 | 1% | 107% | 20% | -29% | 4% | -9%
SMILES | GLS inh | TrxR1 substrate | Sfp PPTase inh | VDR inh | TrxR1 inh | GCN5L2 inh
CCOC(=O)c1cc(CC)sc1/N=C/c1c(O)[nH]c(=S)[nH]c1=O | 18% | -11% | 8.9µM* | ? | ? | -5%
COc1ccc(CCNCC2CCCO2)cc1 (configuration not stated) | -4% | -1% | 16% | -17% | 18% | 0%
CCC(=NCc1ccc2c(c1)OCO2)c1c(O)n(C)c(=O)n(C)c1=O | 0% | 7% | 9% | 12% | 15% | -2%
COC(=O)Cn1cc(C=C2C(=O)NC(=O)NC2=O)c2ccccc21 | -4% | -2% | ? | -3% | ? | -7%
COc1ccccc1N1C(=O)NC(=O)/C(=C\c2cnn(-c3ccccc3)c2)C1=O | -24% | 2%[57.1 µM] | 32µM* | ? | 1%[57.1 µM] | -3%
CCOc1ccc(CN(CCc2ccc3c(c2)OCO3)Cc2cccc(C)c2)cc1 | -11% | 8% | / | -5% | 24% | -3%
Cc1cccc(OCCn2cccc2/C=C2/C(=O)NC(=O)N(Cc3ccco3)C2=O)c1 | 4% | -4% | 56µM* | 8% | 35µM* | ?
CCn1c(O)c(/C=N/NC(=O)c2ccccc2)c(=O)[nH]c1=S | 17% | -7% | 31% | -12% | -3% | -12%
CCN(CC)c1ccc(N=Cc2c(O)n(-c3ccccc3)c(=O)[nH]c2=O)cc1 | 3% | -9% | 50µM* | -23% | -9% | -1%
Cc1cc(/C=C2\C(=O)NC(=O)N(c3cccc(F)c3)C2=O)c(C)n1-c1cc(C(=O)O)cc(C(=O)O)c1 | 35% | -16% | -21% | 9% | -46% | -16%
COc1ccc(C=C2C(=O)NC(=S)NC2=O)cc1OC | ? | -4% | / | 40µM* | 7.1µM* | /
O=C(CCl)NN=C(c1ccccc1)c1ccccc1 | 0% | 7%[57.1 µM] | 1% | -3% | 14µM* | -8%
C[C@@H]1CC[C@H]2[C@@H](C)C(=O)O[C@@H]3OC4(C)CC[C@@H]1C32OO4 (some centres not stated) | 6% | / | 8% | -1% | / | 1%
C[C@@H]1Cc2c(Cl)cc(C(=O)N[C@@H](Cc3ccccc3)C(=O)O)c(O)c2C(=O)O1 | / | / | 2% | 0% | / | -8%
Nc1c(C(=O)NCCCc2ccccc2)c2nc3ccccc3nc2n1Cc1cccs1 | -4% | 48% | -12% | 79µM* | -42%[57.1 µM] | -7%
